Results reported in PubChem BioAssay.
Activity calls are given as the source filed them. Unless noted, no rule for the calls is given here.

Assays:
[1] = HepG2 liver cancer cell viability effects, profiling panel, resazurin fluorescence, 24 h, PK04 Diversity Set (AID 1172); details: higher = more signal
[2] = basal S. cerevisiae growth modulation, no modifier, primary screen, OD600, strain BY4716, 24 h, basal condition (AID 1173); details: OD600, 24 h, higher = more signal, called active from +8 up or from −8 down
[3] = MM1S myeloma cell viability, profiling panel, resazurin fluorescence, basal, 24 h, PK04 Diversity Set (AID 1174); details: higher = more signal, called active from +8 up or from −8 down;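 also: MM1S multiple myeloma cell line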
[4] = target: Dihydroorotate dehydrogenase (quinone), mitochondrial (Plasmodium falciparum (isolate 3D7)) (UniProt Q08210); experiment: PfDHODH enzyme inhibitors, primary screen, biochemical, C-terminal His tag, absorbance 600 nm (AID 1175); details: DCIP absorbance 600 nm, higher = more signal, called active from +8 up or from −8 down;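 also: recombinant parasite enzyme with a five histidine tag at its C terminus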
[5] = P. aeruginosa biofilm formation inhibitors, primary screen, strain PAO1, LB-PBS medium, absorbance 600 nm (AID 1176); details: P. aeruginosa PAO1 growth/biofilm, A600, 12 h; higher = more signal
[6] = S. cerevisiae RM11-1a growth modifiers, primary screen, strain RM11-1a, OD600, basal, 24 h (AID 1177); details: OD600, 24 h, higher = more signal, called active from +8 up or from −8 down;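 also: cultures grown under basal conditions with no added stressor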
[7] = E. coli acrAB mutant growth effects, primary screen, E. coli filamentation inducers, strain DRC39, OD650, 24 h (AID 1178); details: higher = more signal, called active from +8 up or from −8 down;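 also: growth measured as culture turbidity by optical density at 650 nm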
[8] = E. coli acrAB mutant growth effects, primary screen, E. coli filamentation inducers, strain DRC39, OD650, 48 h (AID 1179);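 also: screen aims at cell division blockers that make cells filament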; details: E. coli DRC39 delta-acrAB growth, higher = more signal, called active from +8 up or from −8 down
[9] = RPMI8226 myeloma cell viability, profiling panel, resazurin fluorescence, basal, 24 h, PK04 Diversity Set (AID 1180); details: higher = more signal;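 also: RPMI8826 multiple myeloma cell line at 5000 cells per well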
[10] = target: E3 ubiquitin-protein ligase XIAP (Homo sapiens) (UniProt P98170); experiment: XIAP binders, primary screen, biophysical, small-molecule microarray, fluorescence 635 nm (AID 1181); details: small-molecule microarray binding, higher = more signal;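 also: score merges 667 nm emission and signal to noise over triplicate slides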
[11] = system: XIP peptide (Xip251-270) binding; experiment: small-molecule binders of XIP peptide, primary screen, biochemical, small-molecule microarray, fluorescence 635/667 nm, 0.1 µg/mL protein (AID 1182); details: fluorescent protein binding, 635 nm, higher = more signal, called active from +8 up or from −8 down
XIP peptide (Xip251-270) = experiment: small-molecule binders of XIP peptide, primary screen, biochemical, small-molecule microarray, fluorescence 635/667 nm, 0.5 µg/mL protein (AID 1183); details: small-molecule microarray binding, fluorescence 635 nm; higher = more signal
[12] = Plasmodium falciparum growth inhibition, primary screen, strain 3D7, DAPI fluorescence, 100 nL (AID 1184);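 also: parasites grown inside human red blood cells in medium with human serum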; details: P. falciparum 3D7 growth, 3 d, higher = more signal
[13] = target: Homeobox protein Hox-A13 (Mus musculus) (UniProt Q62424); experiment: inhibitors of HoxA13-DNA binding, primary screen, biochemical, fluorescence polarization, labeled oligonucleotide (AID 1185); details: 15 min, higher = more signal, called active from +8 up or from −8 down
[14] = inhibitors of hydroxyurea-induced Chk1 phosphorylation, primary screen, imaging, HeLa, phospho-Chk1 antibody, percent positive cells (AID 1186); details: hydroxyurea-induced phospho-Chk1 immunofluorescence imaging, higher = more signal
[15] = inhibitors of hydroxyurea-induced Chk1 phosphorylation, primary screen, imaging, HeLa, phospho-Chk1 nuclear intensity (AID 1187); details: hydroxyurea-induced phospho-Chk1 immunofluorescence imaging, higher = more signal

Chain of Homeobox protein Hox-A13 (Mus musculus) (Q62424 whole entry, looked up): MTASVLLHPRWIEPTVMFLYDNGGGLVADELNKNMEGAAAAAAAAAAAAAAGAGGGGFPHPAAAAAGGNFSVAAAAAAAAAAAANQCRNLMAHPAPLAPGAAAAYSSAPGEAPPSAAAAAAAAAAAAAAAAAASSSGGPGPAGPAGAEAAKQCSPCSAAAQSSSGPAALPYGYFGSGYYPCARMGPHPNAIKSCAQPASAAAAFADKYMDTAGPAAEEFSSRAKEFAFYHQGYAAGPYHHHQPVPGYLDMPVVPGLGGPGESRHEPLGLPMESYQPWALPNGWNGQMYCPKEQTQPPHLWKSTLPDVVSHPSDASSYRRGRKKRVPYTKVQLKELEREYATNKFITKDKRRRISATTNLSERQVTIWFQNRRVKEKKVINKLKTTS
Chain of Dihydroorotate dehydrogenase (quinone), mitochondrial (Plasmodium falciparum (isolate 3D7)) (Q08210 whole entry, looked up): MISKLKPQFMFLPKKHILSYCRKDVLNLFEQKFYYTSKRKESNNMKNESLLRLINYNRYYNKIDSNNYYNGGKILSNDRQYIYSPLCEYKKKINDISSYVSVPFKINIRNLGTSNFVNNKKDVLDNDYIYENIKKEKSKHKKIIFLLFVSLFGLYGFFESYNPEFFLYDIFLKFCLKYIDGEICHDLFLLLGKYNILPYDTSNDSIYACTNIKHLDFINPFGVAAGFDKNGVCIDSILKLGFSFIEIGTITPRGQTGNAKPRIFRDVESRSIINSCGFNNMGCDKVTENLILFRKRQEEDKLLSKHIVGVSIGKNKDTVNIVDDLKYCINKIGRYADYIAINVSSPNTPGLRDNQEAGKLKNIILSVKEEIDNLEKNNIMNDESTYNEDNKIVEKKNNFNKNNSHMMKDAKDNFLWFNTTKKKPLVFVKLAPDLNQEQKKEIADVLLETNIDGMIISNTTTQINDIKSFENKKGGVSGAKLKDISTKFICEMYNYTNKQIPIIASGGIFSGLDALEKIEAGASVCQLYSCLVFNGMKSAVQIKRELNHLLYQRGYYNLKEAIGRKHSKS
Chain of E3 ubiquitin-protein ligase XIAP (Homo sapiens) (P98170 whole entry, looked up): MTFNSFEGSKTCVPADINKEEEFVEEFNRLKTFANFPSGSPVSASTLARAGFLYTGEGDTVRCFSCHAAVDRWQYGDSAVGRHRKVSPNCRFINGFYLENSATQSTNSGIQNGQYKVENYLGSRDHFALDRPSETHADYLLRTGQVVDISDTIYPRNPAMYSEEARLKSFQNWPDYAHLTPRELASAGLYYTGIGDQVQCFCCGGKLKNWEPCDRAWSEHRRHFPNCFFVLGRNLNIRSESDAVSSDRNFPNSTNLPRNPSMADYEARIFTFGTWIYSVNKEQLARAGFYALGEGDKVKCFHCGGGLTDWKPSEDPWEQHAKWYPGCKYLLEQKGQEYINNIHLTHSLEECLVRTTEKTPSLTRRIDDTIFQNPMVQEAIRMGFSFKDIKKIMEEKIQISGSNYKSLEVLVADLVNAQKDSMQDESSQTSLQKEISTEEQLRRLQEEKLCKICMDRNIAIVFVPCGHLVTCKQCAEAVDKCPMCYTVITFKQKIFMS

SMILES | z-score [1] | z-score [2] | z-score [3] | composite z-score [4] | z-score [5] | z-score [6] | z-score [7] | z-score [8] | z-score [9] | composite z-score [10] | composite z-score [11] | composite z-score (XIP peptide (Xip251-270)) | z-score [12] | z-score [13] | z-score [14] | z-score [15]
COc1ccc(C(=O)O[C@H]2CC[C@]3(C)C4=C(CCC3C2(C)C)[C@]2(C)CC[C@H]([C@H](C)CCCC(C)C)[C@@]2(C)CC4)cc1 (stereo partly drawn) | 1.09 | 1.77 (inactive) | 0.873 (inactive) | -1.74 (inactive) | 0.814 (inactive) | -1.09 (inactive) | 1.25 (inactive) | 1.11 (inactive) | 1.37 | -0.142 | -0.674 (inactive) | 0.0738 | 0.148 | -1.08 (inactive) | -0.975 (inactive) | -1.15 (inactive)
O=C(NCc1ccccc1)[C@@]1(CCS(=O)(=O)c2ccccc2)N=C(c2ccc(OCCCO)cc2)O[C@H]1c1ccccc1 | 1.36 | 1.01 (inactive) | -0.705 (inactive) | 1.05 (inactive) | -0.0304 (inactive) | 1.46 (inactive) | 0.714 (inactive) | 1.62 (inactive) | 0.448 | 0.202 | 0.429 (inactive) | 0.565 | -2.05 | -1.15 (inactive) | -0.751 (inactive) | -0.64 (inactive)
C=C(COC)/C(=C/C[C@H](OC(=O)c1ccncc1)c1ccc(OCCO)cc1)c1cnc2ccccc2c1 | 0.444 | -0.309 (inactive) | -0.389 (inactive) | -3.5 (inactive) | 0.424 (inactive) | -0.401 (inactive) | -0.802 (inactive) | -0.679 (inactive) | -0.342 | -0.174 | 0.908 (inactive) | 0.791 | -2.77 | -4.16 (inactive) | 0.157 (inactive) | 0.313 (inactive)
COCCOC(=O)N1C(=O)[C@@]2(c3cc(C#Cc4ccc(OC)cc4)ccc31)[C@H](C(=O)N1CCCCCCC1)[C@H]1C(=O)O[C@H](c3ccccc3)[C@H](c3ccccc3)N1[C@@H]2c1ccc(OCCO)cc1 | 0.73 | 0.777 (inactive) | 1.15 (inactive) | -1.37 (inactive) | 3.3 (inactive) | 0.262 (inactive) | 1.11 (inactive) | 2.25 (inactive) | 0.425 | 0.47 | 2.79 (inactive) | 0.635 | -2 | -15.8 (active) | -0.442 (inactive) | -0.617 (inactive)
CC(C)OC(=O)C=C1C[C@@H](c2ccccc2C(F)(F)F)O[C@@H](c2ccccc2C(F)(F)F)O1 | -0.111 | 0.0349 (inactive) | 0.493 (inactive) | -1.12 (inactive) | -0.212 (inactive) | 0.123 (inactive) | -1.23 (inactive) | 0.217 (inactive) | -0.818 | 0.193 | -0.245 (inactive) | -0.277 | -1.82 | 0.189 (inactive) | -0.319 (inactive) | -0.595 (inactive)
CC(C)(C)OC(=O)CC[C@@]1(C(=O)NCC(O)CO)N=C(c2ccc(OCCCO)cc2)O[C@@H]1c1ccccc1N=[N+]=[N-] (stereo partly drawn) | 0.486 | -0.69 (inactive) | -1.26 (inactive) | 0.536 (inactive) | -0.127 (inactive) | 0.151 (inactive) | 0.4 (inactive) | 1.65 (inactive) | 0.576 | 0.201 | 1.01 (inactive) | 0.795 | -1.86 | -4.43 (inactive) | -0.436 (inactive) | -0.65 (inactive)
COC(=O)[C@@]1(Cc2ccc(OC)cc2)[C@H]2c3cc(C(=O)N4CCCC4)n(Cc4ccccc4)c3C[C@H]2CN1C(=O)c1ccccc1 | -2.62 | 1.04 (inactive) | -0.912 (inactive) | -0.264 (inactive) | 0.219 (inactive) | 0.479 (inactive) | -0.559 (inactive) | 0.0434 (inactive) | -3.16 | -0.065 | 0.738 (inactive) | 0.0127 | -1.5 | -3.78 (inactive) | 0.212 (inactive) | 0.07 (inactive)
COCCOC(=O)N1C(=O)[C@@]2(c3cc(C#CC4=CCCCC4)ccc31)[C@H](c1ccc(O)cc1)N1[C@H](c3ccccc3)[C@H](c3ccccc3)OC(=O)[C@H]1[C@@H]2C(N)=O | -0.74 | -0.167 (inactive) | -1.85 (inactive) | -1.06 (inactive) | 0.318 (inactive) | 0.654 (inactive) | 0.066 (inactive) | 0.552 (inactive) | -2.95 | 0.0435 | 0.181 (inactive) | 0.751 | -0.0117 | -1.22 (inactive) | 0.0809 (inactive) | 0.185 (inactive)
COCCOC(=O)N1C(=O)[C@@]2(c3cc(C#CCCO)ccc31)[C@H](C(=O)N1CCN(c3ncccn3)CC1)[C@H]1C(=O)O[C@H](c3ccccc3)[C@H](c3ccccc3)N1[C@@H]2c1ccccc1OCCO | 0.906 | 0.674 (inactive) | 0.399 (inactive) | -0.237 (inactive) | -0.116 (inactive) | 1.36 (inactive) | 0.111 (inactive) | -0.776 (inactive) | 0.485 | -0.0312 | 0.954 (inactive) | 0.655 | -2.28 | -1.58 (inactive) | -0.0632 (inactive) | 0.111 (inactive)
CCCCN1CC=CC23O[C@@H]4C=CCOC(=O)[C@@H]4[C@H]2C(=O)N(CCCCCO)[C@@H]3C1=O (stereo partly drawn) | 0.371 | 0.0133 (inactive) | -0.86 (inactive) | -0.165 (inactive) | 0.91 (inactive) | -0.176 (inactive) | -0.967 (inactive) | -0.982 (inactive) | -0.531 | 0.327 | -0.338 (inactive) | 0.0889 | -0.198 | -3.39 (inactive) | -0.0035 (inactive) | -0.504 (inactive)
O=C1O[C@H](c2ccccc2)[C@H](c2ccccc2)N2[C@H]1[C@@H](C(=O)Nc1nc3ccccc3s1)[C@]1(C(=O)Nc3ccc(C#CC4(O)CCCCCC4)cc31)[C@H]2c1ccc(OCCO)cc1 | -0.43 | 1.16 (inactive) | -1.4 (inactive) | -0.568 (inactive) | 4.15 (inactive) | 0.773 (inactive) | -0.34 (inactive) | -0.706 (inactive) | -1.1 | 0.167 | 2.25 (inactive) | 0.663 | -1.8 | -0.979 (inactive) | 0.341 (inactive) | 0.346 (inactive)
COCCOC(=O)N1C(=O)[C@@]2(c3cc(C#CCCO)ccc31)[C@H](C(=O)N1CCc3cc(OC)c(OC)cc3C1)[C@H]1C(=O)O[C@H](c3ccccc3)[C@H](c3ccccc3)N1[C@@H]2c1ccc(O)cc1 | 0.0444 | -0.253 (inactive) | -0.419 (inactive) | -0.268 (inactive) | 0.875 (inactive) | 2.12 (inactive) | 0.316 (inactive) | 0.884 (inactive) | -0.368 | -0.0812 | 1.55 (inactive) | 0.798 | -0.439 | -2.01 (inactive) | -0.463 (inactive) | -0.656 (inactive)
COCCOC(=O)N1C(=O)[C@@]2(c3ccccc31)[C@H](c1ccc(O)cc1)N1[C@H](c3ccccc3)[C@H](c3ccccc3)OC(=O)[C@H]1[C@@H]2C(=O)NC[C@H](O)c1ccccc1 | -0.796 | 0.861 (inactive) | -0.397 (inactive) | 0.873 (inactive) | 0.173 (inactive) | 0.957 (inactive) | -1.12 (inactive) | -1.29 (inactive) | -0.199 | 0.201 | 2.15 (inactive) | 0.837 | -0.682 | -5.58 (inactive) | -0.229 (inactive) | -0.211 (inactive)
C=CC[C@]1(C(=O)NCCCOC)N=C(c2ccc(OCCCO)cc2)O[C@H]1c1ccccc1N=[N+]=[N-] | 0.632 | 0.215 (inactive) | -0.894 (inactive) | 1.1 (inactive) | 1.79 (inactive) | 0.571 (inactive) | 0.961 (inactive) | -0.615 (inactive) | -1.04 | 0.262 | 0.403 (inactive) | 0.707 | -1.99 | -3.07 (inactive) | -0.432 (inactive) | 0.0181 (inactive)
C#CCN(CC=C(C)C)[C@H](CO)c1ccccc1 | 0.0941 | -8.3 (active) | 0.101 (inactive) | -2.54 (inactive) | -0.635 (inactive) | -0.0386 (inactive) | -0.997 (inactive) | -1.3 (inactive) | -0.544 | -0.165 | 0.102 (inactive) | -0.564 | -1.34 | -0.2 (inactive) | 0.557 (inactive) | 0.457 (inactive)
COC(=O)[C@@]1(Cc2ccc(F)cc2)[C@H]2c3cc(C(=O)N(C)C)n(Cc4ccc(S(C)(=O)=O)cc4)c3C[C@H]2CN1C(=O)c1ccccc1 | -0.304 | 0.571 (inactive) | -0.0532 (inactive) | 0.382 (inactive) | 0.122 (inactive) | 0.325 (inactive) | -0.104 (inactive) | 0.118 (inactive) | -1.04 | -0.102 | 1.46 (inactive) | 0.788 | -0.589 | -4.58 (inactive) | 0.144 (inactive) | 0.0541 (inactive)
O=C1O[C@H](c2ccccc2)[C@H](c2ccccc2)N2[C@H]1[C@@H](C(=O)Nc1nc3ccccc3s1)[C@]1(C(=O)Nc3ccc(C#CCCO)cc31)[C@H]2c1ccc(OCCO)cc1 | -0.251 | 1.2 (inactive) | 0.527 (inactive) | -1.6 (inactive) | 1.85 (inactive) | 1.67 (inactive) | -0.567 (inactive) | 0.161 (inactive) | -1.3 | 0.0637 | 0.497 (inactive) | 0.769 | -1.19 | 1.37 (inactive) | -0.239 (inactive) | -0.262 (inactive)
Cc1ccc(S[C@]2(C(=O)NC(C)C)CC(=O)N(Cc3ccccc3Cl)[C@@H]2c2ccc(CO)cc2I)cc1 | 0.36 | -3.93 (inactive) | -2.83 (inactive) | -0.766 (inactive) | 0.723 (inactive) | -1.89 (inactive) | 0.0051 (inactive) | -0.465 (inactive) | -2.24 | -0.074 | 0.226 (inactive) | 0.293 | 0.906 | -3.31 (inactive) | 0.244 (inactive) | 0.723 (inactive)
